We go through 25 molecules from the supplement of paper PMC10515830.

Details in all cases: 10 µM; exposure time 6 h
Assay [1] has as its system Danio rerio larvae (5 dpf). Put plainly: difference in excitability vs DMSO (percentage points); higher = more excitable than DMSO. The gist of the method:
(§1)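 Wild-type zebrafish larvae at 5 dpf were kept in 96-well plates and exposed for 6 h to 100 µL egg water holding library compound at a final concentration of 10 µM. From 3 h into exposure, the plates were held at 28.5 ℃ and photographed every 6 s through a 3-h programme of moving lines and 100 ms, 400Hz tones. Each behaviour was scored by Z-LaP Tracker, a DeepLabCut model, and averaged over 48 larvae per compound. Every value gives the compound mean minus the vehicle control mean, in percentage points.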

Assay [2] has as its system Danio rerio larvae (5 dpf). Put plainly: difference in startle response vs DMSO (percentage points); higher = stronger startle than DMSO. The method in brief:
as §1

The test system of assay [3] is Danio rerio larvae (5 dpf). Put plainly: difference in activity during first hour vs DMSO (percentage points); higher = more activity than DMSO. The method in brief: as §1
For assay [4], the system named is Danio rerio larvae (5 dpf). Put plainly: difference in habituation to acoustic stimuli vs DMSO (percentage points); higher = more habituation than DMSO. The method in brief:
as §1

Assay [5] relates to Danio rerio larvae (5 dpf). Put plainly: difference in combined optomotor response to red, green and blue moving lines vs DMSO (percentage points); higher = stronger optomotor response than DMSO. The method in brief:
as §1

Structures can show the parent of a compound that is named as a salt.

In assay [1], `O=C(c1ccc(F)c(F)c1Nc1ccc(I)cc1F)N1CC(O)([C@@H]2CCCCN2)C1` [Cobimetinib] yielded a difference in excitability of 22.7. In addition, in assay [2], the “difference in startle response” value is -2.69. Moreover, in assay [3], the “difference in activity during first hour” value came out at 0.0371. Moreover, the “difference in habituation to acoustic stimuli” value (“difference in habituation” for short) in assay [4] was determined as 0.214. Further, the difference in assay [5] stood at 2.37.

For the molecule `C[C@H](N)[C@H](O)c1cccc(O)c1` [Metaraminol (tartrate)], the difference in excitability in assay [1] is 3.23. Further, in assay [2], the “difference in startle response” value was 5.35. For the same molecule, the “difference in activity during first hour” value in assay [3] was -15.4. In addition, the “difference in habituation” value in assay [4] was -0.886. Further, the difference in assay [5] is -6.91.

In assay [1], `CC[C@H]1OC(=O)[C@H](C)[C@@H](O[C@H]2C[C@@](C)(OC)[C@@H](O)[C@H](C)O2)[C@H](C)[C@@H](O[C@@H]2O[C@H](C)C[C@H](N(C)C)[C@H]2O)[C@](C)(OC)C[C@@H](C)C(=O)[C@H](C)[C@@H](O)[C@]1(C)O` [Clarithromycin] yielded a difference in excitability of 7.19. Moreover, in assay [2], the “difference in startle response” value is 1.97. In addition, in assay [3], the “difference in activity during first hour” value is 11.7. In addition, in assay [4], the “difference in habituation” value was -1.55. Moreover, the difference in assay [5] came out at 6.95.

In assay [1], `CNC(=C[N+](=O)[O-])NCCSCc1csc(CN(C)C)n1` [Nizatidine] gave a difference in excitability of -3.87. Besides, in assay [2], the “difference in startle response” value was -1.69. Moreover, the “difference in activity during first hour” value in assay [3] is 7.71. Further, in assay [4], the “difference in habituation” value is 2.96. Besides, in assay [5], the difference is 2.72.

Consider `Clc1ccc(CO/N=C(\Cn2ccnc2)c2ccc(Cl)cc2Cl)c(Cl)c1` [Oxiconazole (nitrate)], for which the difference in excitability in assay [1] is 5.37. Besides, the “difference in startle response” value in assay [2] was -6.72. Further, the “difference in activity during first hour” value in assay [3] was -22.9. In assay [4], the “difference in habituation” value is -11. The difference in assay [5] is -17.3.

For the molecule `CC(=O)NCCCS(=O)(=O)O` [Acamprosate (calcium salt)], the difference in excitability in assay [1] amounted to 5.62. Further, in assay [2], the “difference in startle response” value was 1.29. For the same molecule, in assay [3], the “difference in activity during first hour” value was -8.55. Besides, in assay [4], the “difference in habituation” value is 7.23. Besides, in assay [5], the difference was determined as 4.69.

Consider `Cc1cc(C)cc(OCC2CNC(=O)O2)c1` (stereo not given) [Metaxalone], for which the difference in excitability in assay [1] came out at 8.24. Besides, the “difference in startle response” value in assay [2] is -0.153. Further, in assay [3], the “difference in activity during first hour” value stood at 0.609. Besides, in assay [4], the “difference in habituation” value was 5.03. Further, the difference in assay [5] was found to be 10.1.

`NS(=O)(=O)c1cc2c(cc1C(F)(F)F)NC(Cc1ccccc1)NS2(=O)=O` (stereo not given) [Bendroflumethiazide]: the difference in excitability in assay [1] was 1.38. Also, the “difference in startle response” value in assay [2] is -5.47. The “difference in activity during first hour” value in assay [3] is 3.78. The “difference in habituation” value in assay [4] was -7.63. For the same molecule, the difference in assay [5] is -4.26.

As for `CCc1cccc2c3c([nH]c12)C(CC)(CC(=O)O)OCC3` (stereo not given) [Etodolac], the difference in excitability in assay [1] was -4.84. For the same molecule, the “difference in startle response” value in assay [2] amounted to 7.75. In assay [3], the “difference in activity during first hour” value turned out to be 13.6. For the same molecule, in assay [4], the “difference in habituation” value came out at 4.08. For the same molecule, the difference in assay [5] is 3.56.

`C=C[C@H]1CN2CC[C@H]1C[C@H]2[C@H](O)c1ccnc2ccc(OC)cc12` [Quinine]: the difference in excitability in assay [1] stood at 11.3. The “difference in startle response” value in assay [2] is 10.1. In addition, the “difference in activity during first hour” value in assay [3] is -2.96. Further, the “difference in habituation” value in assay [4] was 0.181. The difference in assay [5] is -0.242.

Molecule `Cc1cn([C@H]2C=C[C@@H](CO)O2)c(=O)[nH]c1=O` [Stavudine] yielded a difference in excitability in assay [1] of 7.17. Further, the “difference in startle response” value in assay [2] was -2.71. Besides, the “difference in activity during first hour” value in assay [3] is -1.82. Further, the “difference in habituation” value in assay [4] was found to be 5.47. The difference in assay [5] worked out at 4.85.

With `CC[C@@]1(O)C(=O)OCc2c1cc1n(c2=O)Cc2cc3c(CN(C)C)c(O)ccc3nc2-1` [Topotecan (hydrochloride)], in assay [1], the difference in excitability was 4.94. In assay [2], the “difference in startle response” value is -0.393. In addition, the “difference in activity during first hour” value in assay [3] came out at 0.473. In assay [4], the “difference in habituation” value was -4.39. Further, the difference in assay [5] turned out to be 1.01.

For the molecule `C[C@H](N[C@@H](CCc1ccccc1)C(=O)O)C(=O)N1CCC[C@H]1C(=O)O` [Enalaprilat (hydrate)], the difference in excitability in assay [1] is -0.583. The “difference in startle response” value in assay [2] is -2.87. Besides, the “difference in activity during first hour” value in assay [3] came out at 9.36. Further, in assay [4], the “difference in habituation” value came to 1.38. The difference in assay [5] came out at 1.55.

In the case of `CCN(CC)CCNC(=O)c1c(C)[nH]c(/C=C2\C(=O)Nc3ccc(F)cc32)c1C` [Sunitinib (malate)], the difference in excitability in assay [1] is 17.6. In addition, the “difference in startle response” value in assay [2] was -2.13. Further, the “difference in activity during first hour” value in assay [3] was -4. For the same molecule, the “difference in habituation” value in assay [4] came out at 0.523. Further, the difference in assay [5] was -0.123.

Molecule `COc1cc(C(=O)NCc2ccc(OCCN(C)C)cc2)cc(OC)c1OC` [Trimethobenzamide (hydrochloride)] had a difference in excitability in assay [1] of -3.22. The “difference in startle response” value in assay [2] came to 1.06. In addition, the “difference in activity during first hour” value in assay [3] was -0.789. Besides, the “difference in habituation” value in assay [4] turned out to be 2.91. In addition, in assay [5], the difference is -5.61.

Regarding `CCCc1nn(C)c2c(=O)[nH]c(-c3cc(S(=O)(=O)N4CCN(C)CC4)ccc3OCC)nc12` [Sildenafil Citrate], the difference in excitability in assay [1] amounted to 4.08. Further, the “difference in startle response” value in assay [2] is -0.935. The “difference in activity during first hour” value in assay [3] was -7.02. Moreover, the “difference in habituation” value in assay [4] is -0.835. Further, the difference in assay [5] came out at 5.26.

`C[n+]1ccccc1/C=N/O` [Pralidoxime (chloride)] came in with a difference in excitability in assay [1] of 1.97. In addition, the “difference in startle response” value in assay [2] is -3.28. Besides, the “difference in activity during first hour” value in assay [3] came to 6.01. Besides, in assay [4], the “difference in habituation” value was determined as 2.57. Also, the difference in assay [5] was 1.74.

Take `Cc1c(-c2ccccc2)oc2c(C(=O)OCCN3CCCCC3)cccc2c1=O` [Flavoxate (hydrochloride)]: in assay [1], the difference in excitability was determined as 8.74. For the same molecule, the “difference in startle response” value in assay [2] was determined as 1.49. Also, the “difference in activity during first hour” value in assay [3] is 13.3. Further, the “difference in habituation” value in assay [4] was -3.99. Also, the difference in assay [5] was 8.27.

`CC(=O)[C@@]1(O)CC[C@H]2[C@@H]3C[C@H](C)C4=CC(=O)C=C[C@]4(C)[C@@]3(F)[C@@H](O)C[C@@]21C` [Fluorometholone] registered a difference in excitability in assay [1] of 5.46. For the same molecule, the “difference in startle response” value in assay [2] turned out to be 1.23. The “difference in activity during first hour” value in assay [3] was -2.26. For the same molecule, the “difference in habituation” value in assay [4] was found to be 4.02. Moreover, in assay [5], the difference was determined as 1.57.

`CCCCCN(C)CCC(O)(P(=O)(O)O)P(=O)(O)O` [Ibandronate (sodium hydrate)] displayed a difference in excitability in assay [1] of -4.51. Moreover, in assay [2], the “difference in startle response” value is 1.53. The “difference in activity during first hour” value in assay [3] is -2.16. Besides, in assay [4], the “difference in habituation” value stood at 7.06. For the same molecule, the difference in assay [5] was -0.0828.

On to `COc1ccc2c3c1O[C@H]1C[C@@H](O)C=C[C@@]31CCN(C)C2` [Galantamine], for which the difference in excitability in assay [1] was 1.36. The “difference in startle response” value in assay [2] is -0.28. The “difference in activity during first hour” value in assay [3] came out at 15.8. In addition, the “difference in habituation” value in assay [4] is -3.53. Besides, the difference in assay [5] amounted to 4.1.

In turn, `CNCCC=C1c2ccccc2CCc2ccccc21` [Nortriptyline (hydrochloride)] registered a difference in excitability in assay [1] of 3.17. Besides, the “difference in startle response” value in assay [2] was found to be 4.3. For the same molecule, the “difference in activity during first hour” value in assay [3] is -17.9. For the same molecule, the “difference in habituation” value in assay [4] is -3.34. Moreover, in assay [5], the difference is -2.39.

In turn, `O=C1CCCC(=O)C1C(=O)c1ccc(C(F)(F)F)cc1[N+](=O)[O-]` [Nitisinone] had a difference in excitability in assay [1] of -4.15. Also, the “difference in startle response” value in assay [2] is -6.23. The “difference in activity during first hour” value in assay [3] worked out at 19.7. Moreover, the “difference in habituation” value in assay [4] was -0.151. In assay [5], the difference is 0.618.

Regarding `Cc1c(OCC(F)(F)F)ccnc1C[S+]([O-])c1nc2ccccc2[nH]1` (stereo not given) [Lansoprazole], in assay [1], the difference in excitability was found to be 8.61. In addition, in assay [2], the “difference in startle response” value was -2.87. Besides, the “difference in activity during first hour” value in assay [3] is 1.57. For the same molecule, the “difference in habituation” value in assay [4] was -2.95. The difference in assay [5] came to 6.61.

Take `CC(C)OC(=O)CCC/C=C\C[C@@H]1[C@@H](/C=C/[C@@H](O)COc2cccc(C(F)(F)F)c2)[C@H](O)C[C@@H]1O` [Fluprostenol isopropyl ester]: in assay [1], the difference in excitability turned out to be 7.89. In assay [2], the “difference in startle response” value was -1.38. In addition, in assay [3], the “difference in activity during first hour” value came to 5.82. The “difference in habituation” value in assay [4] stood at 8.61. For the same molecule, the difference in assay [5] was found to be 7.99.
